The text below walks through data of PubChem BioAssay.

The target in assay [1] is 6-phosphogluconate dehydrogenase, decarboxylating (Homo sapiens) (UniProt P52209). Nature of the assay: inhibition of human phosphogluconate dehydrogenase – biochemical, recombinant enzyme, NADPH absorbance, primary screen (AID 1159550;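 active = at least 20% inhibition of 6-phosphogluconate dehydrogenase activity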). To be noted: recombinant 6PGD, NADPH absorbance 341 nm; at 10 µM; stronger effect = higher value.
Assay [2] is described as follows: EMT-state selective cytotoxicity in co-culture – imaging, PC-3E GFP, TEM4-18 mCherry, primary screen (AID 1345086;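 active = compounds killing one labelled cell type while sparing the other, by normalised counts and ratio limits, not self-fluorescent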;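 for all read-outs here: cells exposed to compound for 72 h before imaging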;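 for red/green cell ratio (normalised): normalised mesenchymal count divided by normalised epithelial count so high means epithelial killing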). To be noted: PC-3E GFP / TEM4-18 mCherry co-culture, imaging cell counts, at 1 µM; for red/green cell ratio (normalised): actives lie on both sides.
Assay [3] relates to Aerobactin synthetase IucA (Klebsiella pneumoniae hvKP1). Nature of the assay: IucA enzyme inhibition, primary screen, biochemical, Spectrum library (AID 1346200).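 Note: 100% = wells without compound and 0% = wells lacking enzyme.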 To be noted: malachite green pyrophosphate, A620, at 8 µM, stronger effect = lower value.
For assay [4], the target named is Mitogen-activated protein kinase 7 (Homo sapiens) (UniProt Q13164). Nature of the assay: Gal4-ERK5 driven luciferase induction – cell-based, HTS, primary screen (AID 1508626;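 active = luciferase signal above three times the same-plate solvent-only control wells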;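 note: luciferase driven by Gal4-ERK5 fusion binding five Gal4 sites before minimal TATA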). To be noted: HeLa Gal4-ERK5 transactivation, 18 h, at 5 µM, stronger effect = higher value.
Mitogen-activated protein kinase 7 (Homo sapiens), sequence (Q13164 whole entry, looked up, the tested form may be a part): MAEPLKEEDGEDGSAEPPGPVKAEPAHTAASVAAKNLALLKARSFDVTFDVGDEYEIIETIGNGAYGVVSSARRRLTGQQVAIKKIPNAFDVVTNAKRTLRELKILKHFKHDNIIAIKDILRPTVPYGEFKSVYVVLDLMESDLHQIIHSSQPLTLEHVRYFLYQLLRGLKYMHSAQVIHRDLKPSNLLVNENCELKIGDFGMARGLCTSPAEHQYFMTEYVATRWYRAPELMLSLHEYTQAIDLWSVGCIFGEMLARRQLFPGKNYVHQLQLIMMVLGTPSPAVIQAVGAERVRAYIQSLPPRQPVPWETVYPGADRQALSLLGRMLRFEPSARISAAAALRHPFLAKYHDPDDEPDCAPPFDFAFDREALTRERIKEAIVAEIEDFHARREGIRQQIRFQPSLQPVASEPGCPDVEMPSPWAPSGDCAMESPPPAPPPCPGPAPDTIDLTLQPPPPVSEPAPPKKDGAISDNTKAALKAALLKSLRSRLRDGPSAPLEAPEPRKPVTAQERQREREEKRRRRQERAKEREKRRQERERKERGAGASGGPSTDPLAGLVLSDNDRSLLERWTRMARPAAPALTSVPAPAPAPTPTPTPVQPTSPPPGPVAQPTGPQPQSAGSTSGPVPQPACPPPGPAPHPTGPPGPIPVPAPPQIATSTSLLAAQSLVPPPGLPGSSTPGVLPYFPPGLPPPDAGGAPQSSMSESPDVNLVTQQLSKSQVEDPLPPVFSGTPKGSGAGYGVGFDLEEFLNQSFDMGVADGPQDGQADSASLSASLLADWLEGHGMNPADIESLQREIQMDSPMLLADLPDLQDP
Setting [5] is: measured here: epithelial PC-3E GFP cell survival.
Where [6] appears, read: measured here: mesenchymal TEM4-18 mCherry cell survival.
Where [7] appears, read: counts scaled to control wells, 1 = unselective.

Activity calls are given as the source filed them. Unless noted, the rule behind the calls is not given here.

6-phosphogluconate dehydrogenase, decarboxylating (Homo sapiens), sequence (P52209 whole entry, looked up): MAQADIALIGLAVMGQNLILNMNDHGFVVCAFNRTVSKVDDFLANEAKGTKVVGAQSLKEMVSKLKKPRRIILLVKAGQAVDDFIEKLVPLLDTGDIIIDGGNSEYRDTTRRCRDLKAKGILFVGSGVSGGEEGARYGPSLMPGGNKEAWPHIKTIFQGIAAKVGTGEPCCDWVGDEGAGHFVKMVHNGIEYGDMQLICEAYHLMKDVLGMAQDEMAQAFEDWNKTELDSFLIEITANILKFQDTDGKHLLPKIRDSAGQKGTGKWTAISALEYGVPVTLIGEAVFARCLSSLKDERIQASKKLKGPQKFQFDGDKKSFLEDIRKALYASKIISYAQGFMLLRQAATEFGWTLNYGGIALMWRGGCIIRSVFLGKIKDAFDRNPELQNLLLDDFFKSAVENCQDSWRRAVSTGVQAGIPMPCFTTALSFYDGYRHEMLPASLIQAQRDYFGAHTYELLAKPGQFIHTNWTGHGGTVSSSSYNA

The inhibition is the relative decrease from the control value, in per cent. Consider `CCOC(=O)C1C(C=C(C)C)C1(C)C` (stereo not given), for which the inhibition in assay [1] is -0.74% (inactive). Also, in assay [2], the red/green cell ratio (normalised) is 0.99 (inactive). In addition, the normalised cell number in assay [2] (setting [5]) turned out to be 1.19; in assay [2] (setting [6]) it was 1.18. In addition, the activity remaining in assay [3] is 107% (inactive). Also, the luciferase signal in assay [4] was 60 AU (inactive).
In the case of `COc1cc([C@@H]2c3cc4c(c(O)c3C[C@H]3COC(=O)[C@@H]32)OCO4)cc(OC)c1OC`, the inhibition in assay [1] was -17.8% (inactive). The red/green cell ratio (normalised) in assay [2] was 0.83 (inactive). Besides, the results for the normalised cell number in assay [2] (setting [5]) and in assay [2] (setting [6]) were 0.2 and 0.16, respectively. For the same compound, in assay [3], the activity remaining was 116% (inactive). Moreover, in assay [4], the luciferase signal is 16 AU (inactive).
With `CC(=O)CC1CCCCN1` (stereo not given), in assay [1], the inhibition was 16.3% (inactive). The red/green cell ratio (normalised) in assay [2] (setting [7]) is 1.09 (inactive). Also, the normalised cell number in assay [2] (setting [5]) was 0.99; in assay [2] (setting [6]) it was 1.09. The activity remaining in assay [3] is 107% (inactive). For the same compound, the luciferase signal in assay [4] was 48 AU (inactive).
As for `COc1cccc(C=O)c1OC`, the inhibition in assay [1] was 7.48% (inactive). Further, in assay [2] (setting [7]), the red/green cell ratio (normalised) was 1.04 (inactive). For the same compound, the normalised cell number in assay [2] (setting [5]) came to 0.98; in assay [2] (setting [6]) it was 1.02. The activity remaining in assay [3] is 93.4% (inactive). The luciferase signal in assay [4] is 60 AU (inactive).
Consider `CC(C)CCCC1(C)C=Cc2c(O)c3c(c(CCC(C)C)c2O1)OC12C(CC4CC1C(C)(C)OC2(CCC(C)C(=O)O)C4O)C3=O` (stereo not given), for which the inhibition in assay [1] is 0.442% (inactive). Moreover, in assay [2], the red/green cell ratio (normalised) was 0.9 (inactive). Further, the normalised cell number in assay [2] (setting [5]) amounted to 0.98; in assay [2] (setting [6]) it was 0.88. Moreover, the activity remaining in assay [3] is 98% (inactive). For the same compound, the luciferase signal in assay [4] was 76 AU (inactive).
Take `N#Cc1c(Cl)c(Cl)c(Cl)c(C#N)c1Cl`: the inhibition in assay [1] was -66.6% (inactive). In addition, the red/green cell ratio (normalised) in assay [2] was 0.93 (inactive). Further, the normalised cell number in assay [2] (setting [5]) and in assay [2] (setting [6]) was 0.04 in each case. Besides, in assay [3], the activity remaining was 108% (inactive). In addition, the luciferase signal in assay [4] is 604 AU (active).
`NCC(=O)c1ccccc1`: in assay [1], the inhibition was -6.79% (inactive). The red/green cell ratio (normalised) in assay [2] is 0.98 (inactive). The figures for the normalised cell number in assay [2] (setting [5]) and in assay [2] (setting [6]) were 1.03 and 1.02, respectively. Moreover, the activity remaining in assay [3] was 114% (inactive). Also, the luciferase signal in assay [4] is 56 AU (inactive).
With `CC(C)(C#N)O[C@@H]1O[C@H](CO)[C@@H](O)[C@H](O)[C@H]1O`, the inhibition in assay [1] was 5.98% (inactive). In addition, the red/green cell ratio (normalised) in assay [2] was 0.8 (inactive). Also, the normalised cell number in assay [2] (setting [5]) is 0.84; in assay [2] (setting [6]), 0.67. Further, the activity remaining in assay [3] is 94.3% (inactive). The luciferase signal in assay [4] is 92 AU (inactive).
On to `O=C1c2ccccc2-c2cccc3cccc1c23`, for which, in assay [1], the inhibition was -2.36% (inactive). Besides, the red/green cell ratio (normalised) in assay [2] (setting [7]) was 0.82 (inactive). Further, the normalised cell number came out at 1.23 in assay [2] (setting [5]) and 1.01 in assay [2] (setting [6]). For the same compound, the activity remaining in assay [3] was 106% (inactive). The luciferase signal in assay [4] is 64 AU (inactive).
As to `CC1(C)C(=O)[C@@H]2O[C@@H]2[C@@]2(C)C1C[C@@H](O)[C@]1(C)C2CC[C@@]2(C)[C@H](c3ccoc3)OC(=O)C3OC321` (stereo not given in full), the inhibition in assay [1] was 4.53% (inactive). Moreover, the red/green cell ratio (normalised) in assay [2] is 1.01 (inactive). For the same compound, the normalised cell number in assay [2] (setting [5]) and in assay [2] (setting [6]) was 1.01 in each case. Also, the activity remaining in assay [3] was 96.1% (inactive). Also, in assay [4], the luciferase signal is 24 AU (inactive).
